# Calls of active or inactive are those of the source. The calls were made as follows: active = hit-call score of the fitted dose curve at least 0.9, where 1 is the maximum; inactive = score below 0.9.
# Key:
# Details in all cases: mRNA level, 48 h; actives raise or lower the signal
# [1] = read-out: Insulin-like growth factor-binding protein 1 (IGFBP1), IGFBP1 (gene 3484); test: LTEA_HepaRG_IGFBP1: Life Technologies and Expression Analysis (LTEA) Assay for Insulin-like growth factor-binding protein 1 (IGFBP1) using HepaRG (AID 2283508)
# How it was run: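 HepaRG, 48 h, 8 conc. (max 100 uM, half-log), duplicates, 0.5% DMSO. Readout: TaqMan qRT-PCR, ACTB/GAPDH/POLR2A normalisation. Fit: bidirectional vs DMSO.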
# [2] = read-out: Interleukin 6 (IL6), IL6 (gene 3569); test: LTEA_HepaRG_IL6: Life Technologies and Expression Analysis (LTEA) Assay for Interleukin 6 (IL6) using HepaRG (AID 2283509)
# How it was run: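 Differentiated human HepaRG cells, plated 48 h then switched to serum-free induction medium, were exposed in duplicate for 48 h to eight half-log concentrations up to 100 uM in 0.5% DMSO. IL6 mRNA measured by qRT-PCR, normalized to ACTB/GAPDH/POLR2A.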
# [3] = read-out: Potassium channel subfamily K member 1 (KCNK1), KCNK1 (gene 3775); test: LTEA_HepaRG_KCNK1: Life Technologies and Expression Analysis (LTEA) Assay for Potassium channel subfamily K member 1 (KCNK1) using HepaRG (AID 2283511)
# How it was run: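 Differentiated human HepaRG cells in serum-free induction medium were exposed in duplicate for 48 h to 8 half-log concentrations up to 100 uM in 0.5% DMSO. KCNK1 mRNA was measured by TaqMan qRT-PCR, normalized to ACTB, GAPDH and POLR2A, and fitted bidirectionally versus DMSO.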
# [4] = read-out: Keratin 19 (KRT19), KRT19 (gene 3880); test: LTEA_HepaRG_KRT19: Life Technologies and Expression Analysis (LTEA) Assay for Keratin 19 (KRT19) using HepaRG (AID 2283512)
# How it was run: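 Readout is qRT-PCR of KRT19 mRNA, normalized to ACTB, GAPDH and POLR2A, from HepaRG cells treated 48 h with eight-point half-log dilutions topping at 100 uM. Activity in either direction is scored relative to 0.5% DMSO vehicle.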
# [5] = read-out: JUN Transcription Factor, JUN (gene 3725); test: LTEA_HepaRG_JUN: Life Technologies and Expression Analysis (LTEA) Assay for JUN Transcription Factor using HepaRG (AID 2283513)
# How it was run: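 Differentiated HepaRG cells were exposed to chemicals for 48 h in serum-free induction medium, 8 concentrations from 100 uM in half-log steps, 0.5% DMSO vehicle, in duplicate. JUN mRNA was quantified by TaqMan qRT-PCR, normalized to ACTB, GAPDH, POLR2A.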
# [6] = read-out: Lipase C (LIPC), LIPC (gene 3990); test: LTEA_HepaRG_LIPC: Life Technologies and Expression Analysis (LTEA) Assay for Lipase C (LIPC) using HepaRG (AID 2283514)
# How it was run: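 Differentiated human HepaRG cells in serum-free induction medium were exposed in duplicate for 48 h to eight concentrations (top 100 uM, half-log steps, 0.5% DMSO). LIPC mRNA was quantified by TaqMan qRT-PCR, normalized to ACTB, GAPDH and POLR2A, with bidirectional fitting versus DMSO.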
# [7] = read-out: Lipoprotein lipase (LPL), LPL (gene 4023); test: LTEA_HepaRG_LPL: Life Technologies and Expression Analysis (LTEA) Assay for Lipoprotein lipase (LPL) using HepaRG (AID 2283515)
# How it was run: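 Differentiated human HepaRG cells in serum-free induction medium were exposed in duplicate for 48 h to eight half-log concentrations (top 100 uM) in 0.5% DMSO. LPL mRNA was quantified by TaqMan qRT-PCR, normalized to ACTB, GAPDH and POLR2A.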
# [8] = read-out: MicroRNA 122 (MIR122), gene 406906; test: LTEA_HepaRG_MIR122: Life Technologies and Expression Analysis (LTEA) Assay for MicroRNA 122 (MIR122) using HepaRG (AID 2283516); also: the transcript read is the microRNA miR-122
# How it was run: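 Differentiated human HepaRG cells were exposed 48 h in serum-free induction medium to eight half-log concentrations (top 100 uM, 0.5% DMSO). Transcript level was measured by TaqMan qRT-PCR, normalized to ACTB, GAPDH and POLR2A, and fitted bidirectionally versus DMSO.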
# [9] = read-out: matrix metalloproteinase-10 (MMP10), MMP10 (gene 4319); test: LTEA_HepaRG_MMP10: Life Technologies and Expression Analysis (LTEA) Assay for matrix metalloproteinase-10 (MMP10) using HepaRG (AID 2283517)
# How it was run: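 HepaRG, collagen I, ~100,000 cells/well; serum-free induction medium; 48 h exposure, duplicate, 8-pt half-log to 100 uM, 0.5% DMSO. Readout: TaqMan qRT-PCR, normalized to ACTB/GAPDH/POLR2A; bidirectional fit vs DMSO.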
# MYC, MYC (gene 4609) = test: LTEA_HepaRG_MYC: Life Technologies and Expression Analysis (LTEA) Assay for MYC using HepaRG (AID 2283518)
# How it was run: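 Expression changes were scored by TaqMan qRT-PCR with ACTB, GAPDH and POLR2A normalization. Cultures in serum-free induction medium received duplicate 8-point concentration series, highest 100 uM, for 48 h; DMSO (0.5%) served as baseline.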
# [10] = read-out: matrix metalloproteinase-3 (MMP3), MMP3 (gene 4314); test: LTEA_HepaRG_MMP3: Life Technologies and Expression Analysis (LTEA) Assay for matrix metalloproteinase-3 (MMP3) using HepaRG (AID 2283519)
# How it was run: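 Differentiated human HepaRG cells, plated 48 h on collagen I, were exposed in duplicate for 48 h in serum-free induction medium to eight half-log concentrations up to 100 uM in 0.5% DMSO. MMP3 mRNA was quantified by TaqMan qRT-PCR, normalised to ACTB, GAPDH and POLR2A.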
# [11] = read-out: Paternally Expressed 10 (PEG10), PEG10 (gene 23089); test: LTEA_HepaRG_PEG10: Life Technologies and Expression Analysis (LTEA) Assay for Paternally Expressed 10 (PEG10) using HepaRG (AID 2283520)
# How it was run: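 Differentiated HepaRG cells, plated 48 h then switched to serum-free induction medium, were exposed in duplicate for 48 h to eight half-log concentrations topping at 100 uM in 0.5% DMSO. PEG10 mRNA was quantified by TaqMan qRT-PCR, normalised to ACTB, GAPDH and POLR2A.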
# [12] = read-out: Protein phosphatase 2A (PPP2R4), PTPA (gene 5524); test: LTEA_HepaRG_PPP2R4: Life Technologies and Expression Analysis (LTEA) Assay for Protein phosphatase 2A (PPP2R4) using HepaRG (AID 2283522)
# How it was run: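 Differentiated HepaRG cells in serum-free induction medium were exposed in duplicate for 48 h to eight concentrations, top 100 uM with half-log dilutions, in 0.5% DMSO. PPP2R4 mRNA was quantified by TaqMan qRT-PCR, normalized to ACTB, GAPDH and POLR2A.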
# [13] = read-out: Phosphatase and tensin (PTEN), PTEN (gene 5728); test: LTEA_HepaRG_PTEN: Life Technologies and Expression Analysis (LTEA) Assay for Phosphatase and tensin (PTEN) using HepaRG (AID 2283523)
# How it was run: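 Differentiated human HepaRG cells, plated 48 h then switched to serum-free induction medium, were exposed in duplicate for 48 h to eight half-log concentrations up to 100 uM in 0.5% DMSO. PTEN mRNA measured by TaqMan qRT-PCR, normalized to ACTB/GAPDH/POLR2A, bidirectional fit versus DMSO.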
# [14] = read-out: solute carrier (SLC22A1), SLC22A1 (gene 6580); test: LTEA_HepaRG_SLC22A1: Life Technologies and Expression Analysis (LTEA) Assay for solute carrier (SLC22A1) using HepaRG (AID 2283524)
# How it was run: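 Human HepaRG cells were plated 48 h, switched to serum-free induction medium, then exposed in duplicate for 48 h to 8-point half-log series from 100 uM in 0.5% DMSO. SLC22A1 mRNA measured by qRT-PCR, normalized to ACTB/GAPDH/POLR2A, fitted bidirectionally versus DMSO.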
# [15] = read-out: Pyruvate Dehydrogenase Kinase 4 (PDK4), PDK4 (gene 5166); test: LTEA_HepaRG_PDK4: Life Technologies and Expression Analysis (LTEA) Assay for Pyruvate Dehydrogenase Kinase 4 (PDK4) using HepaRG (AID 2283525)
# How it was run: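 Differentiated human HepaRG cells, pre-cultured 48 h, were exposed in duplicate for 48 h in serum-free induction medium to eight half-log concentrations up to 100 uM in 0.5% DMSO. PDK4 mRNA was quantified by qRT-PCR, normalized to ACTB, GAPDH and POLR2A, bidirectional fitting versus DMSO.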
# [16] = read-out: NAD(P)H dehydrogenase [quinone] 1 (NQO1), NQO1 (gene 1728); test: LTEA_HepaRG_NQO1: Life Technologies and Expression Analysis (LTEA) Assay for NAD(P)H dehydrogenase [quinone] 1 (NQO1) using HepaRG (AID 2283526)
# How it was run: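 Differentiated HepaRG cells, plated 48 h and then switched to serum-free induction medium, were exposed in duplicate for 48 h to 8-point half-log concentrations up to 100 uM in 0.5% DMSO. mRNA measured by qRT-PCR, normalized to ACTB, GAPDH, POLR2A; bidirectional fit versus DMSO.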
# [17] = read-out: Nuclear factor erythroid 2-related factor 2 (Homo sapiens) (UniProt Q16236); test: LTEA_HepaRG_NFE2L2: Life Technologies and Expression Analysis (LTEA) Assay for Nuclear factor erythroid 2-related factor 2 (NFE2L2) Transcription Factor using HepaRG (AID 2283527);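 as to outcome: TaqMan qRT-PCR transcript level normalised to ACTB GAPDH and POLR2A housekeeping genes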
# How it was run: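 Differentiated human HepaRG cells in serum-free induction medium were exposed for 48 h to eight concentrations (top 100 uM, half-log dilutions, 0.5% DMSO), in duplicate. NFE2L2 mRNA was quantified by TaqMan qRT-PCR, normalized to ACTB, GAPDH and POLR2A, with bidirectional fitting versus DMSO.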
# [18] = read-out: Interleukin 6 Receptor (IL6R), IL6R (gene 3570); test: LTEA_HepaRG_IL6R: Life Technologies and Expression Analysis (LTEA) Assay for Interleukin 6 Receptor (IL6R) using HepaRG (AID 2283510)
# How it was run: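 Differentiated human HepaRG cells, plated 48 h then switched to serum-free induction medium, were dosed in duplicate for 48 h at eight half-log concentrations up to 100 uM in 0.5% DMSO. IL6R mRNA quantified by qRT-PCR, normalized to ACTB/GAPDH/POLR2A; bidirectional fit versus DMSO.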
# [19] = read-out: Nuclear factor NF-kappa-B p105 subunit (Homo sapiens) (UniProt P19838); test: LTEA_HepaRG_NFKB1: Life Technologies and Expression Analysis (LTEA) Assay for Nuclear Factor Kappa B Subunit 1 (NFKB1) using HepaRG (AID 2283521);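 as to outcome: TaqMan qRT-PCR transcript normalised to ACTB GAPDH and POLR2A housekeeping genes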
# How it was run: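 Differentiated human HepaRG cells were exposed for 48 h in serum-free induction medium to eight concentrations (top 100 uM, half-log steps, 0.5% DMSO), in duplicate. NFKB1 mRNA was measured by TaqMan qRT-PCR, normalized to ACTB/GAPDH/POLR2A, and fitted bidirectionally against DMSO.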
# Chain of Nuclear factor erythroid 2-related factor 2 (Homo sapiens) (Q16236 whole entry, looked up): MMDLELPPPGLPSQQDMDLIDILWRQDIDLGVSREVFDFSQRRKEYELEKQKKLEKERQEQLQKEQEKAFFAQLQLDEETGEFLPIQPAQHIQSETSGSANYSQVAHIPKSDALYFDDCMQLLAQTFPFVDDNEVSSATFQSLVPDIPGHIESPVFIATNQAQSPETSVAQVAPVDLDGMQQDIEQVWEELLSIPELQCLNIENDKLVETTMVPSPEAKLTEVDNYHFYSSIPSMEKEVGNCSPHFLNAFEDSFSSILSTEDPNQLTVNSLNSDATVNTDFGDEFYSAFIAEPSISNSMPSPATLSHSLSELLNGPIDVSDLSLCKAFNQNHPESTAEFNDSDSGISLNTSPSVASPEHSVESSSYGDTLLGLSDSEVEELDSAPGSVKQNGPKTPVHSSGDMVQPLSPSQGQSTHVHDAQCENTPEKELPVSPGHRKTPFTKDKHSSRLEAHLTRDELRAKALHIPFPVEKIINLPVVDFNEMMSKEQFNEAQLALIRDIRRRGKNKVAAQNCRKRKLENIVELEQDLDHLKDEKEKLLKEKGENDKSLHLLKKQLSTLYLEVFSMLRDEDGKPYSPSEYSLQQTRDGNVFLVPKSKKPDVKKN
# Chain of Nuclear factor NF-kappa-B p105 subunit (Homo sapiens) (P19838 whole entry, looked up): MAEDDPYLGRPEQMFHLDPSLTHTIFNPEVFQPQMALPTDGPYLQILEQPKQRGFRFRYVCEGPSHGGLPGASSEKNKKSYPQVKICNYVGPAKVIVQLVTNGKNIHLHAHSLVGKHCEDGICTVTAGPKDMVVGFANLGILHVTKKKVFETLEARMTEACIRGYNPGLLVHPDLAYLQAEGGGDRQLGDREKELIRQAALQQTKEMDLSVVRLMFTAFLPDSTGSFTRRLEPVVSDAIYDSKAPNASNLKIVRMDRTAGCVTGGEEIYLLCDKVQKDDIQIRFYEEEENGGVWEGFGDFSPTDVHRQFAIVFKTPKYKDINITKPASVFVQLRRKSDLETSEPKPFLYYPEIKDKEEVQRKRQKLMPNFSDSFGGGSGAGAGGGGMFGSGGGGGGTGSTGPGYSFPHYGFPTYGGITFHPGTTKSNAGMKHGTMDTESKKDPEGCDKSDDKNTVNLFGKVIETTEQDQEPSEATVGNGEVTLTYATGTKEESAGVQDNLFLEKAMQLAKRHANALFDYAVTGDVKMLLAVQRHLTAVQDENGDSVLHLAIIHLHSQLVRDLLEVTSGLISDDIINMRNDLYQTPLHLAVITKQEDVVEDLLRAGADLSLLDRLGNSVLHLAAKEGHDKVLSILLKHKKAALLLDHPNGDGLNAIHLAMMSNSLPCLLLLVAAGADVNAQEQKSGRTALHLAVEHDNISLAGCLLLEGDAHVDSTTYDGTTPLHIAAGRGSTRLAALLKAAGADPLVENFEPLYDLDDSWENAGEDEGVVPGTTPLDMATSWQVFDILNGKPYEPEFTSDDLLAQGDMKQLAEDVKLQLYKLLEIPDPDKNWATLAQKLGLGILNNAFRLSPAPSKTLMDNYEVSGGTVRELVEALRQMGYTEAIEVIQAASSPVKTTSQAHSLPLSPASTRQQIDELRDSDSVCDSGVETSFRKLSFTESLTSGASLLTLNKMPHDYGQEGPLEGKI
smiles,measurement,setting,value
COc1ccc2c(c1)c(CC(=O)O)c(C)n2C(=O)c1ccc(Cl)cc1,outcome,[1],inactive
same,outcome,[2],inactive
same,outcome,[3],inactive
same,outcome,[4],inactive
same,outcome,[5],inactive
same,outcome,[6],inactive
same,outcome,[7],inactive
same,outcome,[8],inactive
same,outcome,[9],inactive
same,outcome,"MYC, MYC (gene 4609)",inactive
same,outcome,[10],inactive
same,outcome,[11],inactive
same,outcome,[12],inactive
same,outcome,[13],inactive
same,outcome,[14],inactive
same,outcome,[15],inactive
same,outcome,[16],inactive
same,outcome,[17],inactive
C1CCC(SSC2CCCCC2)CC1,outcome,[2],inactive
same,outcome,[18],inactive
same,outcome,[3],inactive
same,outcome,[4],inactive
same,outcome,[5],inactive
same,outcome,[6],inactive
same,outcome,[7],inactive
same,outcome,[8],inactive
same,outcome,[9],inactive
same,outcome,"MYC, MYC (gene 4609)",inactive
same,outcome,[10],inactive
same,outcome,[11],inactive
same,outcome,[19],inactive
same,outcome,[12],inactive
same,outcome,[13],inactive
same,outcome,[14],inactive
same,outcome,[15],inactive
same,outcome,[16],inactive
same,outcome,[17],inactive
CCc1c(C(=O)NN2CCCCC2)nn(-c2ccc(Cl)cc2Cl)c1-c1ccc(Br)cc1,AC50,[1],31.6 µM (active)
same,AC50,[2],76.5 µM (active)
same,AC50,[3],58.6 µM (active)
same,AC50,[4],50 µM (active)
same,AC50,[5],50 µM (active)
same,AC50,[6],34.2 µM (active)
same,AC50,[7],4.13 µM (active)
same,AC50,[8],29.8 µM (active)
same,AC50,[9],33.2 µM (active)
same,AC50,"MYC, MYC (gene 4609)",50 µM (active)
same,AC50,[11],29.3 µM (active)
same,AC50,[19],74.8 µM (active)
same,outcome,[12],inactive
same,outcome,[13],inactive
same,AC50,[14],40.4 µM (active)
same,AC50,[15],22.1 µM (active)
same,AC50,[16],80.1 µM (active)
same,AC50,[17],72.4 µM (active)
Cc1c(C(=O)O)c(O)cc2c1C(=O)c1c(O)c([C@@H]3O[C@H](CO)[C@@H](O)[C@H](O)[C@H]3O)c(O)c(O)c1C2=O,outcome,[2],inactive
same,outcome,[3],inactive
same,outcome,[4],inactive
same,outcome,[5],inactive
same,outcome,[6],inactive
same,outcome,[7],inactive
same,outcome,[8],inactive
same,outcome,[9],inactive
same,outcome,"MYC, MYC (gene 4609)",inactive
same,outcome,[10],inactive
same,outcome,[11],inactive
same,outcome,[12],inactive
same,outcome,[13],inactive
same,outcome,[14],inactive
same,outcome,[15],inactive
same,outcome,[16],inactive
same,outcome,[17],inactive
